From PubChem BioAssay (NCI)
The panel holds about 79,000 compounds, 15% with a hit somewhere; the sample as a whole holds those more often. Activity calls are given as the source filed them. Rule as the data show it: active = growth inhibition above about 70%; inactive = the rest. Where a SMILES comes first, the peptide text is derived from it. The star is where a group is joined. Cbz = O=C(OCc1ccccc1)*

Legend:
[1] = NCI Yeast Anticancer Drug Screen. Data for the rad50 strain (AID 155);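 also: 0% = growth of vehicle-only cultures of the same strain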; conditions: S. cerevisiae rad50 strain growth inhibition; at 50.0 µM; active compounds read high
Method in brief: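 A DNA repair-deficient yeast mutant serves as the test organism; compound-induced growth inhibition is calculated against vehicle-treated cells.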

[2] = NCI Yeast Anticancer Drug Screen. Data for the mec2-1 strain (AID 157); conditions: S. cerevisiae mec2-1 strain, at 50.0 µM, active compounds read high
Method in brief: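 Using mec2-1 yeast: add compound, measure growth, express inhibition versus vehicle-treated cultures.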

[3] = NCI Yeast Anticancer Drug Screen. Data for the sgs1 mgt1 strain (AID 161);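 also: 0% = growth of cultures given vehicle only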; conditions: S. cerevisiae sgs1 mgt1 strain, at 50.0 µM, active compounds read high
Method in brief: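 This yeast growth screen uses a strain with defined DNA-repair lesions; compound-treated growth is compared with vehicle-treated growth.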

[4] = NCI Yeast Anticancer Drug Screen. Data for the cln2 rad14 strain (AID 165);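 also: 0% = growth equal to vehicle treated cultures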; conditions: S. cerevisiae cln2 rad14 strain, at 50.0 µM, active compounds read high
Method in brief: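 Yeast strain cln2 rad14, bearing defects in cell cycle control and DNA repair, serves as the test system; values reflect growth inhibition compared with vehicle.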

[5] = NCI Yeast Anticancer Drug Screen. Data for the bub3 strain (AID 167); conditions: S. cerevisiae bub3 mutant strain, at 50.0 µM, active compounds read high
Method in brief: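 Inhibition values come from growth of compound-treated mutant yeast normalised to vehicle-treated controls.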

[6] = NCI Yeast Anticancer Drug Screen. Data for the mlh1 rad18 strain (AID 175); conditions: S. cerevisiae mlh1 rad18 strain growth inhibition; at 50.0 µM; active compounds read high
Method in brief: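 Steps: expose repair-defective yeast to compound; measure growth; express inhibition against vehicle-treated controls.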

Measured: growth inhibition

COc1cccc(N2CCN(CC(O)COc3ccc(N)cc3)CC2)c1 (stereo unspecified)
inactive: [1] 36.1% | [2] 25.1% | [3] 31.9% | [4] 30.6% | [5] 25.1% | [6] 44%

Cc1cc(S(=O)(=O)O)ccc1Cl
inactive: [1] -27.3% | [2] -8.2% | [3] -19.3% | [4] -38.9% | [5] -0.25% | [6] -31.8%

COC(=O)C1(Cc2ccccc2)Cc2ccccc2C1=O (stereo unspecified)
inactive: [1] -3.1% | [2] 3% | [3] 37.7% | [4] 33.9% | [5] 39.2% | [6] -3%

CCOC(=O)C1=C(c2ccccc2)NC(c2ccccc2)=C(C(=O)OCC)c2c1c(=O)cc[nH]c2=O
inactive: [1] -19.6% | [2] 1.45% | [3] 18.1% | [4] 18.2% | [5] -9.9% | [6] 2.35%

COc1cc(C2C3=C(COC3=O)OC(C)(C)Oc3cc4c(cc32)OCO4)cc(OC)c1O (stereo unspecified)
inactive: [1] 55.7% | [2] -3.6% | [3] -7.3% | [4] -28.7% | [5] -27.1% | [6] 0%

CCOC(=O)c1ccc(OC(=O)Nc2ccccc2)cc1
inactive: [1] -2.2% | [2] 6% | [3] 1.15% | [4] -12.4% | [5] -2.8% | [6] -28.1%

Nc1ccc2c(=O)[nH][nH]c2c1
inactive: [1] -26.6% | [2] -40.5% | [3] -25% | [4] 10.8% | [5] -25.2% | [6] -9.2%

Cn1c(COc2ccc(/C=N\NC(=O)c3ccc(C(=O)N/N=C/c4ccc(OCc5c[n+]6ccccc6n5C)cc4)cc3)cc2)c[n+]2ccccc12
inactive: [1] -5% | [2] 3.5% | [3] -2.85% | [4] 26.7% | [5] 1.6% | [6] -36.8%

COc1ccc(CC(=O)OCCCl)cc1OC
inactive: [1] -17% | [2] -22.4% | [3] 3% | [4] -26.4% | [5] 44.1% | [6] -20.7%

CCC(=O)Oc1c(C(C)C)cccc1C(C)(C)C
inactive: [1] -22% | [2] -31.6% | [3] -19.7% | [4] -8% | [5] -31.4% | [6] -14.8%

CCOC(=O)c1[nH]c(C)c(C(=O)OC(C)(C)C)c1C
inactive: [1] 4.55% | [2] 14.8% | [3] 0.35% | [4] 10.4% | [5] -4.65% | [6] 0.45%

CCN(CC)CN(CC)CC
inactive: [1] 13.7% | [2] -9.2% | [3] 7.6% | [4] 21.4% | [5] 10.9% | [6] 9.25%

CC1CCN(C(=O)c2cc(Nc3ccnc4cc(Cl)ccc34)ccc2O)CC1
inactive: [1] -2.05% | [2] -3.4% | [3] -6.65% | [4] -4.35% | [5] -3.9% | [6] 7.6%

CN1CCN(C2CCCc3ccccc3C2O)CC1 (stereo unspecified)
inactive: [1] -0.75% | [2] 13.6% | [3] -15.7% | [4] -25.1% | [5] 1.3% | [6] 0.2%

O=C(NC(=O)c1c(F)cccc1F)Nc1ccc(Br)cc1
inactive: [1] 29.2% | [2] 53.3% | [3] 19.4% | [4] 7.25% | [5] 34.5% | [6] 23.4%

CC1=C(O[Si](C(C)C)(C(C)C)C(C)C)C2CC1[C@@H]1C(=O)N(c3ccccc3)C(=O)[C@H]21 (stereo partly specified)
inactive: [1] -1.45% | [2] -10.8% | [3] -7.15% | [4] 5.5% | [5] -15.6% | [6] -15.1%

C[N+](C)(C)c1ncncn1
inactive: [1] 2.05% | [2] 1.5% | [3] -10.8% | [4] -21% | [5] -25.3% | [6] -0.1%

O=C(NC(Cc1ccccc1)C(=O)N1CCCC1C(=O)O)OCc1ccccc1 (stereo not drawn) (Cbz-Phe-Pro-OH; configuration not given here)
inactive: [1] 7.75% | [2] 2.55% | [3] -7.05% | [4] -13.9% | [5] -1.75% | [6] 5.05%

Nc1nc2c(c(=O)[nH]1)C(c1ccc(Cl)cc1)C=C(c1ccccc1)N2 (stereo unspecified)
inactive: [1] 5.6% | [2] 14.8% | [3] 3.8% | [4] -1.85% | [5] -4.75% | [6] -33.5%

COc1ccc(/C(C)=N/[O-])cc1CS[n+]1ccccc1
inactive: [1] 15.1% | [2] 27.7% | [3] 47.4% | [4] -4.4% | [5] 59.2% | [6] 48.6%

COc1ccc(-c2cc(-c3ccccc3)c(C#N)c(=O)n2C2OC(CO)C(O)C(O)C2O)cc1 (stereo unspecified)
inactive: [1] -8.2% | [2] 11.6% | [3] 2.45% | [4] 12.8% | [5] -5.6% | [6] -2.05%

NCC1OC(OC2C(CO)OC(OC3C(O)C(N)CC(N)C3OC3OC(CO)C(O)C(O)C3N)C2O)C(N)C(O)C1O (stereo unspecified)
inactive: [1] 33.8% | [2] -18.1% | [3] 1.85% | [4] 1.4% | [5] 27.6% | [6] 33.7%

Cn1c(=O)c(Br)cc2ccccc21
inactive: [1] 10.2% | [2] 13.9% | [3] 21.3% | [4] 8.45% | [5] 9.1% | [6] 33.5%

Cc1ccc(C(c2ccccc2)C(CC(=O)O)CC(=O)O)cc1 (stereo unspecified)
inactive: [1] 1.2% | [2] 20% | [3] 15% | [4] 6.45% | [5] 5.2% | [6] 15.9%

OCC1COC(c2ccc(Cl)cc2)O1 (stereo unspecified)
inactive: [1] -10.1% | [2] -10.4% | [3] -19.8% | [4] -17.9% | [5] -16.4% | [6] -7.75%

O=C1CCC(=O)N1Cc1ccc(Cl)cc1
inactive: [1] -4.7% | [2] 5.5% | [3] -1.1% | [4] -13.6% | [5] -3.8% | [6] -4.1%

CC1CCCC2(C1)OCC(O)CO2 (stereo unspecified)
inactive: [1] 23.2% | [2] -2.2% | [3] 8.8% | [4] 12.8% | [5] 7.65% | [6] 10.2%

COc1ccc(N=Nc2cc(OC)c(N=Nc3c(O)c4ccccc4[nH]c3=O)cc2OC)cc1
inactive: [1] 18.1% | [2] 16.8% | [3] 25.1% | [4] 13.8% | [5] -14.2% | [6] 17.1%

C[N+]1(C)CCCC(c2ccccc2)(c2ccccc2)C(O)C1 (stereo unspecified)
inactive: [1] 10.8% | [2] 7.15% | [3] 11.2% | [4] 23.4% | [5] -2.65% | [6] 11.9%

CC(Oc1ccccc1-c1ccccc1)C(=O)N(C)C (stereo unspecified)
inactive: [1] -15.2% | [2] -0.2% | [3] 1.45% | [4] 0.75% | [5] -20.6% | [6] -45.6%

O=C(O)c1cc(=O)c2cc(Cc3ccccc3)ccc2[nH]1
inactive: [1] 4.7% | [2] 6.5% | [3] 10.4% | [4] 9.8% | [5] 11.1% | [6] 12.8%

CC(=O)NNc1nc(C)c(C(=O)/C=C/c2ccccc2Cl)s1
inactive: [1] 37.5% | [2] 16.1% | [3] 17.4% | [4] 19.4% | [5] 23.1% | [6] 43.5%

O=[n+]1c2c(n([O-])c3cc(Cl)c(Cl)cc31)CCC2
inactive: [1] 25.4% | [2] -2.4% | [3] 22.9% | [4] 5.05% | [5] 4% | [6] 28.4%

CNc1ccc(C(=O)N(C(=O)NC2CCCCC2)C2CCCCC2)cc1
inactive: [1] -6.65% | [2] -5.6% | [3] 4.7% | [4] -6.85% | [5] -1.95% | [6] 5.15%

Cc1ccc2c(c1)C(C)(C)CCC2
inactive: [1] -2.1% | [2] -18.4% | [3] -18.4% | [4] -59.6% | [5] -9.1% | [6] 4.95%

NC(=O)C(C(N)=O)c1ccnc2ccccc12
inactive: [1] 8.6% | [2] -2.65% | [3] -16% | [4] -16.8% | [5] -2.1% | [6] 10.9%
